Experiment [1] in a line: antimalarial activity against Dd2 strain (AID 2302;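 active = growth inhibition above 50% at the single 2 µM test dose, taken to imply half-maximal potency below 2 µM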;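 also: 0% = DMSO untreated growth and 100% = chloroquine plus artemisinin killed control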). Conditions: P. falciparum Dd2 in RBCs, LDH growth readout, 72 h; at 2 µM; stronger effect = higher value.
The nature of experiment [2]: HepG2 cytotoxicity, primary screen, cytotoxicity control for P. falciparum antimalarial project, cell-based, ATP luminescence (AID 2303;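 active = inhibition above 50%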;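 also: 0% = DMSO wells and 100% = digitonin-killed cells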). Conditions: HepG2 viability, 24-48 h, at 10 µM, stronger effect = higher value.
The target in experiment [3] is L-lactate dehydrogenase (Plasmodium falciparum (isolate CDC / Honduras)) (UniProt Q27743). Put plainly: PfLDH activity inhibition – cell lysate, 3D7 strain, counter-screen for P. falciparum growth inhibition project (AID 2304).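 Also: 0% = vehicle and 100% = reference inhibitor.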 The following applies: P. falciparum 3D7 crude extract, LDH APAD/NBT absorbance; at 2 µM; stronger effect = higher value. In general terms: Counterscreens check selectivity or assay interference.
L-lactate dehydrogenase (Plasmodium falciparum (isolate CDC / Honduras)), sequence (Q27743 whole entry, looked up): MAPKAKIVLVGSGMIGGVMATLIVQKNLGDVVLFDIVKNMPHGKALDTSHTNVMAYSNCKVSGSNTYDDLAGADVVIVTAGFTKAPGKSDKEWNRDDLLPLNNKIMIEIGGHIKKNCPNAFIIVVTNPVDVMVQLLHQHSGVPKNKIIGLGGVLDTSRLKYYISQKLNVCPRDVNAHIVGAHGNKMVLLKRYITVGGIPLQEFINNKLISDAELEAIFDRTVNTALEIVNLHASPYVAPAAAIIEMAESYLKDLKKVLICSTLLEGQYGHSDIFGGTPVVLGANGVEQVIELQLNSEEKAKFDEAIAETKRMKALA

Experiment [4] in a line: inhibition of 3D7 malaria parasite growth – strain 3D7 (AID 2306).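 Also: 0% = DMSO wells and 100% = chloroquine plus artemisinin control wells.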 The following applies: P. falciparum 3D7 erythrocytic growth, LDH absorbance, 72 h; at 2 µM; stronger effect = higher value.
Experiment [5] concerns the target Calcium-dependent protein kinase 1 (Plasmodium falciparum (isolate 3D7)) (UniProt P62344). Description: PfCDPK1 kinase inhibitors, biochemical, TCAMS library (AID 1159585; cut-off not given, nearly all actives have IC50 up to about 0.98 µM;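 also: inhibitors leave more ATP so luminescence rises with inhibition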). Conditions: recombinant PfCDPK1, Kinase-Glo ATP depletion luminescence. On the technique in general: In Kinase-Glo more light means more ATP remaining.
The target of experiment [6] is Plasmodium falciparum protein kinase 6 (PK6, PF3D7_1337100) (UniProt Q8IDW1). Put plainly: PfPK6 kinase inhibitors, biochemical, TCAMS library (AID 1159586). The following applies: recombinant PfPK6, Kinase-Glo ATP depletion luminescence.
Plasmodium falciparum protein kinase 6 (PK6, PF3D7_1337100), sequence (Q8IDW1 1-305): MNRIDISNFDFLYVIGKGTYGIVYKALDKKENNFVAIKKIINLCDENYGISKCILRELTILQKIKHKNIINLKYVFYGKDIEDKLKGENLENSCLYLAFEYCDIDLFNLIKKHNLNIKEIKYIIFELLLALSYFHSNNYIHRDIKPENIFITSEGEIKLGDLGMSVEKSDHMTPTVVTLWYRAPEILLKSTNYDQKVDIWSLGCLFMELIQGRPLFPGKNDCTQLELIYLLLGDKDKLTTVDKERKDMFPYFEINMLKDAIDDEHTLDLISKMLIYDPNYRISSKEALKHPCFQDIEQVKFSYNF
For experiment [7], the target named is Protein kinase 7 (PK7), Plasmodium falciparum 3D7 (PF3D7_0213400) (UniProt Q7YTF7). Put plainly: inhibition of Plasmodium PK7 catalytic activity – biochemical, TCAMS antimalarial set, Kinase-Glo luminescence (AID 1159587). The following applies: recombinant PfPK7, Kinase-Glo ATP depletion luminescence.
Protein kinase 7 (PK7), Plasmodium falciparum 3D7 (PF3D7_0213400), sequence (Q7YTF7 1-343): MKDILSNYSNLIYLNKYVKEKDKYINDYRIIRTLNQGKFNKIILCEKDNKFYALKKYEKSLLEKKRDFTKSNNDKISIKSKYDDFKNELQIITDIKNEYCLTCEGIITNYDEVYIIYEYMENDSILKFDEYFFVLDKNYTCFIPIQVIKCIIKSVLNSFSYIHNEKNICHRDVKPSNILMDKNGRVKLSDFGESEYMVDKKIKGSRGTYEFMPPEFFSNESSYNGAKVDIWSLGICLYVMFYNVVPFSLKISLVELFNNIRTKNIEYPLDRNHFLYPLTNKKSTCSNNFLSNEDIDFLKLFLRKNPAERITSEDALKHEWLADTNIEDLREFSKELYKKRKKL
In experiment [8] the target is Calcium-dependent protein kinase 4 (Plasmodium falciparum (isolate 3D7)) (UniProt Q8IBS5). Description: PfCDPK4 kinase inhibitors, biochemical, TCAMS library (AID 1159588; cut-off not given, nearly all actives have IC50 up to about 0.91 µM). The following applies: recombinant PfCDPK4, Kinase-Glo ATP depletion luminescence.
Calcium-dependent protein kinase 4 (Plasmodium falciparum (isolate 3D7)), sequence (Q8IBS5 whole entry, looked up): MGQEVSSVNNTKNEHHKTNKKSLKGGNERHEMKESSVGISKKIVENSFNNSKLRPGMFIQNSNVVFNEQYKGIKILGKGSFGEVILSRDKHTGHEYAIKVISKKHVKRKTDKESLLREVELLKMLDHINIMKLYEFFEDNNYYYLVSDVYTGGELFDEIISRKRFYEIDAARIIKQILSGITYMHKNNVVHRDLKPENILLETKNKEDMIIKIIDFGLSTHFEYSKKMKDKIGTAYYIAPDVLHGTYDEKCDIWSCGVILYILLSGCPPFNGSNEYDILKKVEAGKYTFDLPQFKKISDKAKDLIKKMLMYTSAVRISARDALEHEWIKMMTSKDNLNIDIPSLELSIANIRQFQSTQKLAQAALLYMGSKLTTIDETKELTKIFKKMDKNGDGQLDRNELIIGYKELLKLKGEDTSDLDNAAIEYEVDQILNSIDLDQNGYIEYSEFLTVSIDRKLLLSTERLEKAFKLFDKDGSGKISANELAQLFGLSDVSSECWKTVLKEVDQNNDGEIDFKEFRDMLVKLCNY

A number with no mark means an inactive call. For part of these data: Results with a measured potency or affinity are listed apart. Calls of active or inactive are those of the source. Unless noted, no rule for the calls is given here.

Drawing on PubChem BioAssay, this text covers growth inhibition, inhibition and outcome for three compounds.

Calcium-dependent protein kinase 1 (Plasmodium falciparum (isolate 3D7)), sequence (P62344 whole entry, looked up): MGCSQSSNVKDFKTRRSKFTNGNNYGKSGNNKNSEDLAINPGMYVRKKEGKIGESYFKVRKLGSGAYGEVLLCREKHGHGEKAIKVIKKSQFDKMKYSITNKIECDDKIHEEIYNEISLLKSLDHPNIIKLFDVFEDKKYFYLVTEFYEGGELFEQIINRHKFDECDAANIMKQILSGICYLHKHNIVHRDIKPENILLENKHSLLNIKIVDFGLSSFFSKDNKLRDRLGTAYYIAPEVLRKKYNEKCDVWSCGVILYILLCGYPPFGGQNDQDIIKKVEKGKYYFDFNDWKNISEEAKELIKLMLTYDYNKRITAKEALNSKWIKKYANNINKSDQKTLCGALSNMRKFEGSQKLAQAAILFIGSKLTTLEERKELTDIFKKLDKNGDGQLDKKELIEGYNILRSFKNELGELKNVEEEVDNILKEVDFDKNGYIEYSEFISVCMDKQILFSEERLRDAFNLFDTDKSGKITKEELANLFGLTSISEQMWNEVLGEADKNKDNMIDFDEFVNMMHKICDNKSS

As to `CNc1nc(NN=Cc2cc([N+](=O)[O-])c(Cl)cc2Cl)nc(Nc2cccc(C(F)(F)F)c2)n1`, the growth inhibition in experiment [1] is 97% (active); in experiment [4] it was 100% (active). Besides, the inhibition (as a rule, the drop in the measured response relative to a control, in per cent) in experiment [2] is 13%; in experiment [3], 9%. Also, the result in experiment [5], in experiment [6], in experiment [7] and in experiment [8] was inactive.

As for `Cn1ccnc1CNC(=O)c1ccc(-c2cccc(-c3nc4ccc(F)cc4[nH]3)c2)cc1`, the growth inhibition in experiment [1] was 8%; in experiment [4], 96% (active). The inhibition is 8% in experiment [2] and 7% in experiment [3]. Further, the result in experiment [5], in experiment [6], in experiment [7] and in experiment [8] was inactive.

For `N#CCCN1CCN(Cc2ccc(-c3ccc(-c4nc5ccc(F)cc5[nH]4)s3)cc2)CC1`, the growth inhibition in experiment [1] is 38%; in experiment [4] it was 99% (active). The inhibition is 58% (active) in experiment [2] and 6% in experiment [3]. Moreover, the outcome in experiment [5], in experiment [6], in experiment [7] and in experiment [8] was inactive.
